Here are results for four molecules from PubChem BioAssay (EPA / NIEHS).

A short description of assay [1]: APR_HepG2_CellCycleArrest_24hr: Apredica 24-hour HepG2 Assay for Cell Cycle Arrest (AID 2282905).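 Note: cell cycle arrest scored as ratio of 2N to 4N nuclear DNA content.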 The conditions noted are these: imaging, actives raise or lower the signal. In a few lines: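 Cell cycle arrest is scored from nuclear DNA content measured by high-content imaging of Hoechst 33342-stained HepG2 cells following 24-hour treatment at ten concentrations up to 200 uM, with DMSO as baseline.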

A short description of assay [2]: APR_HepG2_NuclearSize_24hr: Apredica 24-hour HepG2 Assay for Nuclear Size (AID 2282907). The conditions noted are these: high-content imaging, actives raise or lower the signal. In a few lines:
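Compounds in DMSO (final 0.5%) were added to human HepG2 hepatoma cells at ten concentrations up to 200 uM for 24 hr. Fixed nuclei were stained with Hoechst 33342, and nuclear diameter was quantified from automated images.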

A short description of assay [3]: APR_HepG2_CellLoss_24hr: Apredica 24-hour HepG2 Assay for Cell Loss (AID 2282908).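 Note: fit in both directions so a hit may be cell loss or gain.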 The conditions noted are these: high-content imaging. In a few lines: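 Cell number is quantified by fluorescence imaging of Hoechst 33342-stained nuclei following dosing at 0.39–200 uM in 0.5% DMSO. Curves are fitted in both directions from the DMSO baseline.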
The nature of assay [4]: APR_HepG2_MicrotubuleCSK_24hr: Apredica 24-hour HepG2 Assay for Microtubule CSK Stabilty (AID 2282909). The conditions noted are these: HepG2 microtubule cytoskeleton imaging, actives raise or lower the signal. In a few lines:
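Steps: dose HepG2 for 24 h (0.39–200 uM, 0.5% DMSO); fix 30 min in 3.7% formaldehyde at room temperature; permeabilize; stain alpha-tubulin 60 min; image microtubule cytoskeleton at 20x. Signal change fitted in both directions relative to DMSO.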

Assay [5] is described as follows: APR_HepG2_MitoticArrest_24hr: Apredica 24-hour HepG2 Assay for Mitotic Arrest (AID 2282910). The conditions noted are these: high-content imaging, actives raise or lower the signal. In a few lines:
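HepG2 cells, 24 h exposure at 0.39-200 uM (10 concentrations, duplicate, 0.5% DMSO). Fixed, stained for phospho-histone H3 with Hoechst; imaged by high-content microscopy, bidirectional fit versus DMSO.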

A short description of assay [6]: APR_HepG2_MitoMembPot_24hr: Apredica 24-hour HepG2 Assay for Mitochondrial Membrane Potential (AID 2282911). The conditions noted are these: imaging, actives raise or lower the signal. In a few lines:
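Human hepatoma HepG2 cultures received ten compound concentrations up to 200 uM for 24 hr. Membrane-potential dye signal, captured by automated fluorescence microscopy, was scored for gain or loss against DMSO controls.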

A short description of assay [7]: APR_HepG2_p53Act_24hr: Apredica 24-hour HepG2 Assay for p53 Activation (AID 2282913).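 Note: p53 protein immunofluorescence averaged per cell in HepG2 with Hoechst nuclei.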 The conditions noted are these: high-content imaging, actives raise or lower the signal. In a few lines:
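Automated fluorescence imaging quantifies p53 immunostaining in HepG2 cells after a 24 hr exposure (0.39–200 uM, duplicate, 0.5% DMSO). Nuclei are located by Hoechst 33342 staining.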

Assay [8] can be described thus: APR_HepG2_CellCycleArrest_72hr: Apredica 72-hour HepG2 Assay for Cell Cycle Arrest (AID 2282914). The conditions noted are these: high-content imaging, actives raise or lower the signal. In a few lines:
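Cell cycle arrest in HepG2 was scored from nuclear DNA content after 72 hr compound treatment (0.39–200 uM). Activity, either gain or loss, was fitted against the DMSO baseline.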

A short description of assay [9]: APR_HepG2_CellLoss_72hr: Apredica 72-hour HepG2 Assay for Cell Loss (AID 2282915). The conditions noted are these: high-content imaging. In a few lines: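 HepG2 cells exposed 72 h to compound at 0.39–200 uM (10 concentrations, duplicate) in 0.5% DMSO. Fixed with 3.7% formaldehyde and Hoechst 33342-stained. Imaged at 20x; nuclear count gives cell number, fitted bidirectionally versus DMSO.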

Assay [10] is described as follows: APR_HepG2_P-H2AX_72hr: Apredica 72-hour HepG2 Assay for H2AX Phosphorylation (AID 2282916).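 Note: phospho-histone H2A.x immunostain intensity per cell marking DNA damage.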 The conditions noted are these: imaging, actives raise or lower the signal. In a few lines:
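Following 72 hr treatment with 0.39–200 uM compound, HepG2 cells were formaldehyde-fixed, permeabilized and stained for phospho-H2A.x; signal was measured by high-content imaging and fitted bidirectionally against DMSO controls.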

The nature of assay [11]: APR_HepG2_MitoMembPot_72hr: Apredica 72-hour HepG2 Assay for Mitochondrial Membrane Potential (AID 2282917). The conditions noted are these: imaging, actives raise or lower the signal. In a few lines:
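HepG2 cells dosed 72 hr with compound at 0.39–200 uM in duplicate, 0.5% v/v DMSO final. Mitochondria stained with 250 nM MitoTracker Red CMXRos for 30 min before formaldehyde fixation, imaged by high-content fluorescence; bidirectional fit versus DMSO.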

Assay [12] in a line: APR_HepG2_MitoticArrest_72hr: Apredica 72-hour HepG2 Assay for Mitotic Arrest (AID 2282918). The conditions noted are these: high-content imaging, actives raise or lower the signal. In a few lines:
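Mitotic arrest in HepG2 is scored from phospho-histone H3 staining after 72 hr dosing across 0.39–200 uM, with DMSO at 0.5% v/v. Nuclei are identified by Hoechst 33342 and fluorescence intensity is quantified per cell.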

Assay [13] is described as follows: APR_HepG2_MicrotubuleCSK_72hr: Apredica 72-hour HepG2 Assay for Microtubule CSK Stabilty (AID 2282919). The conditions noted are these: HepG2 microtubule cytoskeleton, high-content imaging, actives raise or lower the signal. In a few lines:
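HepG2 cells were exposed 72 hr to compound at 0.39–200 uM in duplicate (0.5% DMSO final), then fixed and permeabilized. Alpha-tubulin immunofluorescence was imaged by high-content microscopy, with bidirectional fitting against DMSO and taxol as positive control.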

The nature of assay [14]: APR_HepG2_P-H2AX_24hr: Apredica 24-hour HepG2 Assay for H2AX Phosphorylation (AID 2282920). The conditions noted are these: high-content imaging, actives raise or lower the signal. In a few lines: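 Signal comes from a FITC-labeled secondary detecting phospho-histone H2A.x in fixed HepG2 cells, quantified by automated imaging at 20x. Dosing ran 24 hr across 0.39–200 uM with 0.5% v/v DMSO.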

Assay [15] in a line: APR_HepG2_StressKinase_72hr: Apredica 72-hour HepG2 Assay for Stress Kinase (AID 2282921). The conditions noted are these: HepG2 stress kinase (phospho-c-Jun) imaging, actives raise or lower the signal. In a few lines: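 Fluorescence intensity of Cy3-tagged anti-phospho-c-Jun antibody, quantified per cell from Hoechst-defined nuclei across six images per well, served as the read-out following 72 h exposure (0.39–200 uM, 0.5% v/v DMSO).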

A short description of assay [16]: APR_HepG2_StressKinase_24hr: Apredica 24-hour HepG2 Assay for Stress Kinase (AID 2282922). The conditions noted are these: HepG2 stress kinase (phospho-c-Jun) imaging, actives raise or lower the signal. In a few lines: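 HepG2 cells exposed 24 h to 0.39–200 uM compound in duplicate (0.5% v/v DMSO final). Cells fixed in 3.7% formaldehyde, permeabilized and immunostained for phospho-c-Jun; read by high-content fluorescence imaging, fitted bidirectionally against DMSO.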

Assay [17] is described as follows: APR_HepG2_p53Act_72hr: Apredica 72-hour HepG2 Assay for p53 Activation (AID 2282923).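 Note: average cellular p53 protein immunofluorescence intensity in HepG2 cells.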 The conditions noted are these: high-content imaging, actives raise or lower the signal. In a few lines: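 HepG2 monolayers receive test compounds in duplicate at ten concentrations (0.39 through 200 uM) for 72 hr. They are then formaldehyde-fixed, antibody-labelled for p53, Hoechst-stained and imaged, with activity fitted bidirectionally versus DMSO.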

The nature of assay [18]: APR_HepG2_MitoMass_72hr: Apredica 72-hour HepG2 Assay for Mitochondrial Mass (AID 2282924).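 Note: MitoTracker Red CMXRos stain intensity per cell imaged as mitochondrial mass.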 The conditions noted are these: high-content imaging, actives raise or lower the signal. In a few lines:
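HepG2 cells dosed 72 hr at 0.39–200 uM (0.5% DMSO), in duplicate. MitoTracker Red CMXRos 250 nM loaded 30 min before formaldehyde fixation; high-content fluorescence imaging, bidirectional fit versus DMSO.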

The nature of assay [19]: APR_HepG2_NuclearSize_72hr: Apredica 72-hour HepG2 Assay for Nuclear Size (AID 2282925). The conditions noted are these: high-content imaging, actives raise or lower the signal. In a few lines:
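HepG2 cells dosed 72 h at 0.39–200 uM (10 concentrations, duplicate) in 0.5% v/v DMSO final. Fixed, Hoechst 33342-stained nuclei imaged; nuclear diameter measured by automated image analysis. Bidirectional fit versus DMSO.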

Molecules are shown by their SMILES. Calls of active or inactive are those of the source. Rule for the calls: active = hit-call score of the fitted dose curve at least 0.9, where 1 is the maximum; inactive = score below 0.9.

For orientation: AC50 means the midpoint of the concentration-response curve, whichever way the signal moves. Regarding `CCN1CCC2(CC1)COc1cc3c(cc12)N(C(=O)c1ccc(-c2ccc(-c4nnc(C)o4)cc2C)cc1)CC3`, the result in [1], in assay [2], in assay [4], in [6], in assay [8] and in [13] was inactive. The molecule was classed as inactive in assay [19]. For the same molecule, the AC50 in assay [3] is 17.5 µM (active); in assay [5], 13.2 µM (active); in [7], 25.8 µM (active); in [9], 9.88 µM (active); in assay [10], 41.7 µM (active); in assay [11] it was 75.1 µM (active). Further, the AC50 in [12] is 6.34 µM (active); in assay [14] it was 28.9 µM (active); in assay [15], 5.12 µM (active); in assay [16] it was 47.9 µM (active); in assay [17], 59.8 µM (active); in assay [18] it was 44.7 µM (active).
Consider `CC(C)(c1ccccc1)c1ccc(O)c(C(C)(C)c2ccccc2)c1`, for which the call in assay [1], in assay [4], in assay [5], in assay [8], in [10] and in assay [11] was inactive. The molecule was classed as inactive in assay [13], in [15], in [17] and in assay [19]. The AC50 in [2] was 22 µM (active); in assay [3] it was 28.1 µM (active); in assay [6], 29.4 µM (active); in [7], 40.8 µM (active); in assay [9], 31.2 µM (active); in assay [12] it was 29.8 µM (active). For the same molecule, the AC50 in [14] was 69.5 µM (active); in [16], 134 µM (active); in [18], 30.1 µM (active).
On to `CC(=O)[O][Hg][c]1ccccc1`, for which the molecule was called inactive in [1], in assay [6], in assay [7], in assay [11] and in assay [19]. Further, the concentration at half-maximal activity (AC50) in assay [2] was 66.6 µM (active); in [3], 5.21 µM (active); in assay [4], 5.17 µM (active); in [5] it was 3.06 µM (active); in [8], 28.7 µM (active); in [9], 3.19 µM (active). Further, the AC50 in [10] is 3.55 µM (active); in assay [12], 1.83 µM (active); in [13], 2.44 µM (active); in assay [14], 1.74 µM (active); in [15], 7.33 µM (active); in assay [16] it was 88.1 µM (active). Further, the AC50 in assay [17] was 4.66 µM (active); in assay [18], 83.5 µM (active).
For `CCCCCCCCc1ccc(O)cc1`, the result in [1], in [4], in [6], in [10], in assay [13] and in [14] was inactive. In addition, the molecule was called inactive in [15], in assay [16], in assay [17] and in [19]. In addition, the AC50 in [2] is 103 µM (active); in assay [3] it was 67 µM (active); in [5] it was 77.2 µM (active); in assay [7] it was 67.3 µM (active); in [8], 52.5 µM (active); in assay [9], 86.7 µM (active). Moreover, the results for the AC50 in assay [11], in assay [12] and in assay [18] were 34.6 µM (active), 98 µM (active) and 95 µM (active), respectively.
